# Screen size: about 310,000 compounds; about 14,000 (4.5%) showed an effect of 50% or more. Effects have a minus sign here. Many of the other results were omitted from the sample, so strong results are more common in it than they were.
# Molecular target: human ether-à-go-go-related gene (hERG) potassium channel (human, UniProt Q12809)
# Assay: primary screen, population patch clamp on CHO cells stably expressing hERG; higher = less effect of the substance
# 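Note: peak tail current of the secondary pulse compared with the same well before compound.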
# Chain of human ether-à-go-go-related gene (hERG) potassium channel (Q12809 whole entry, looked up): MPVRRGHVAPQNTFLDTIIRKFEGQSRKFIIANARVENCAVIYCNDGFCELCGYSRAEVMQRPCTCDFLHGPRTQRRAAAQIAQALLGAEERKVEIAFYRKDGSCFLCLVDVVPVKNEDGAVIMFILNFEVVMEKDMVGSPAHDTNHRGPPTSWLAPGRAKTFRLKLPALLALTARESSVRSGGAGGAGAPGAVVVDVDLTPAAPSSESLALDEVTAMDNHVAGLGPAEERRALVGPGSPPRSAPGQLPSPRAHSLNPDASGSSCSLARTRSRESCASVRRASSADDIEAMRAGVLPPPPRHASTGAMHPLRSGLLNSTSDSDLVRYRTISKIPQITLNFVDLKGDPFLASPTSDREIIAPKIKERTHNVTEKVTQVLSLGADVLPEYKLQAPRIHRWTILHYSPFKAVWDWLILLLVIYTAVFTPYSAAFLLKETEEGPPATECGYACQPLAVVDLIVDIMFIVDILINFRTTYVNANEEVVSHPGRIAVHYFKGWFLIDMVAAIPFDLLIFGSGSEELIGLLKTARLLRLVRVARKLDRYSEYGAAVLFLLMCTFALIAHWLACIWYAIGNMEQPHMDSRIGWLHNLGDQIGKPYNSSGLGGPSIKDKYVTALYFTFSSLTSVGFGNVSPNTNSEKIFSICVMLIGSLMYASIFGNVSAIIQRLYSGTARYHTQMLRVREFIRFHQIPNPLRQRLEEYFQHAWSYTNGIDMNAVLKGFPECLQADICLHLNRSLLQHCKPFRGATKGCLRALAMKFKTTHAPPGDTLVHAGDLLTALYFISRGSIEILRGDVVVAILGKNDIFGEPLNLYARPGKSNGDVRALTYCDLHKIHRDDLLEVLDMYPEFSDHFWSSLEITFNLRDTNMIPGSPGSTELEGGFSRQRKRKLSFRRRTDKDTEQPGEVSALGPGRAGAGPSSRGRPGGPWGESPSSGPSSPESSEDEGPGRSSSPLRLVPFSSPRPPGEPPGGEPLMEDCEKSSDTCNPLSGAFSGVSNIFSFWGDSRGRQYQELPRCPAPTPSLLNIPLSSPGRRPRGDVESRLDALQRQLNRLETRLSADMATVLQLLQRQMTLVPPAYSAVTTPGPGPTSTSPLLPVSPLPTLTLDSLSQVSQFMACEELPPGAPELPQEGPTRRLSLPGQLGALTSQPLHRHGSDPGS
row,Structure (SMILES),"hERG current change (%, negative = inhibition) at 10uM [%]"
1,Cc1ccc(S(=O)(=O)N(CC(O)CN2CCOCC2)c2cc(Cl)ccc2Cl)cc1.Cl (stereo not shown),-31.9
2,O=C(C1CCC(=O)N1Cc1ccccc1Cl)N1CCC2(CC1)OCCO2 (stereo not shown),-29.7
3,O=C(Nc1ccc(F)cc1)C1COc2ccccc2O1 (stereo not shown),9.07
4,Cn1cccc1Cc1nnc(SCC(=O)NCCc2ccccc2)n1-c1ccc(F)cc1,-21.6
5,COc1ccc(Cl)cc1NC(=O)CN(C)C(=O)c1ccc(OCc2ccccc2)c(OC)c1,6.49
6,O=S(=O)(Nc1nc2ccccc2nc1Nc1ccc2c(c1)OCO2)c1ccc(F)cc1,24.5
7,COc1ccc(CCC(C)NCc2ccc(F)cc2)cc1 (stereo not shown),-44.8
8,CCc1ccc(OCCOCCN2CCN(C)CC2)cc1.O=C(O)C(=O)O,4.8
9,O=c1c2ccccc2oc2ccc(NCCCN3CCOCC3)cc12,-41.9
10,COc1ccccc1NS(=O)(=O)c1cc(-c2cnc(C3CC3)o2)ccc1C,3.37
11,CC1CCCCC1NC(=O)CCCn1c(=S)[nH]c2ccsc2c1=O (stereo not shown),12.9
12,N#CC1=C(Nc2ccccc2)SC=C(c2ccc(Cl)c(Cl)c2)N=C1N1CCOCC1,-50.9
13,O=C(Nc1ccc(CN2CCOCC2)cc1)c1ccc(Br)cc1,3.54
14,CCCCn1c(CCCNC(=O)c2ccco2)nc2ccccc21,-40.5
15,Cn1c(C2=C(O)CN(c3ccccc3)C2=N)nc2ccccc21,-13.2
16,CCCCN(CC)CCNC(=O)c1nn(-c2ccc(OC)cc2)c(=O)c2c1c1ccccc1n2C,0.748
17,CC(=O)Nc1ccc(NC(=O)C2CCN(c3c(Cc4ccccc4)c(C)nc4ncnn34)CC2)cc1,2.74
18,Cc1cccc(N2CCN(C(=O)C3CC(=O)N(C4CCCC4)C3)CC2)c1C (stereo not shown),-57.9
19,COc1ccc(C(=O)N2CCC(C(=O)c3c(C)cc(C)cc3C)CC2)cc1,-55.3
20,CCOc1ccc(NC(=O)CN(C)C(=O)c2cc([N+](=O)[O-])ccc2N2CCCCC2)cc1OCC,-43.9
21,O=[N+]([O-])c1ccc(CSc2nnc3ccccn23)cc1,-57.2

row,Structure (SMILES),"hERG current change (%, negative = inhibition) at 10uM [%]"
1,CCOc1ccc(C(=O)Nc2cccc(-n3cnnn3)c2)cc1OCC,-40.4
2,Cc1cc(C(=O)COC(=O)c2ccncc2)c(C)n1Cc1ccco1,13.7
3,CC(C)(C)n1nnnc1C(c1cccnc1)N1CCN(c2ccccc2)CC1 (stereo not shown),-8.19
4,Cc1ccc2c(c1)NC(=O)C(CC(=O)NCCCN1CCCCC1C)O2 (stereo not shown),-4.68
5,Cc1ccc(/C=C/C(=O)N2CCN(c3ccc(F)cc3)CC2)o1,-15.8
6,O=C(NCC1CCCO1)C(c1ccncc1)N(Cc1cccs1)C(=O)Cn1nnc(-c2ccc(F)cc2)n1 (stereo not shown),-60.1
7,CCOC(=O)c1c(NC(=O)C2C3C=CC(C3)C2C(=O)O)sc2c1CC(C)CC2 (stereo not shown),19.6
8,Cc1cccc(C(=O)NCC(=O)NC(C)c2ccc(-n3ccnc3)cc2)c1 (stereo not shown),-68.5
9,CCOC(=O)N1CCC(N(CCN(C)C)C(=S)Nc2cccc(SC)c2)CC1,-11.6
10,O=C(/C=C/c1cn(CC(O)CN2CCOCC2)c2ccccc12)c1cccs1 (stereo not shown),-21.8
11,Cn1c(CCC(=O)OCC(=O)Nc2ccc(Oc3ccccc3)cc2)nc(=O)c2ccccc21,-53.3
12,CCc1cccc2c(C(=O)COC(=O)c3nccnc3N)c[nH]c12,-5.69
13,CN(C)CCCOC(=O)c1sc2ccccc2c1Cl.Cl,-50.2
14,O=C(NCCc1ccccc1)c1ccco1,0.15
15,CN(C)c1ccnc(N(Cc2ccccc2)Cc2ccccc2)c1C#N.Cl,-6.74
16,CCOc1ccc(C(=O)NC2CC3CCCC(C2)N3CC(C)C)cc1 (stereo not shown),-41.1
17,NC(=O)Nc1cc(Cl)ccc1Cl,2.21
18,O=C(/C=C/c1ccc(Cl)c(Cl)c1)N1CCOCC1,-1.3
19,Nc1nc(CN2CCc3ccccc3C2)nc(Nc2ccccc2)n1,-51
20,O=C(Nc1cccc(F)c1)C1CCN(C(=O)c2ccc(Br)cc2)CC1,-65.1
21,CCOc1ccccc1NC(=O)CSc1nnc(-c2ccccn2)n1Cc1ccco1,-67.3

row,Structure (SMILES),"hERG current change (%, negative = inhibition) at 10uM [%]"
1,COc1c([N+](=O)[O-])c(=O)oc2ccccc12,15.4
2,O=C(CSc1nnc(COc2ccc(Br)cc2)o1)N1CCOCC1,-17
3,O=S(=O)(c1ccccc1)N1CCN(CCc2ccccc2)CC1,14.2
4,O=C(O)c1ccc([N+](=O)[O-])c(CS(=O)(=O)c2ccc(Cl)cc2)c1,6.82
5,COC(=O)c1ccc(OCC(O)CN2CCN(CC(O)COc3ccc(C(=O)OC)cc3)CC2)cc1 (stereo not shown),-72.9
6,Cc1noc(NS(=O)(=O)c2ccc(NC(=O)C34CCC(CC3)C4)cc2)c1C,-9.55
7,CC(=O)Oc1ccc(-c2cc3c(OC(C)=O)cc(OC(C)=O)cc3oc2=O)cc1,14.1
8,O=C(CNCC1CCCO1)Nc1ccccc1N1CCCCCC1.O=C(O)C(=O)O (stereo not shown),-6.51
9,COC(=O)c1ccc(C2c3[nH]c4ccccc4c3C[C@H]3C(=O)N(C4CCN(Cc5ccccc5)CC4)CC(=O)N23)cc1 (stereo partly shown),-10
10,Cc1cc(C)c(CN2CCN(C(=O)Cn3ccc(NC(=O)OCc4ccccc4)nc3=O)CC2)c(C)c1,-5.55
11,O=C(N/N=C/c1c(O)n(C2CC2)c(=S)[nH]c1=O)c1ccccc1O,2.57
12,Cc1cc(C)c2nc(-n3nc(C)cc3N)cc(C)c2c1,20
13,CCN(c1ccccc1)S(=O)(=O)c1ccc(NN)nc1,-12.2
14,C=CCn1c(SC2CCOC2=O)nc2sc(CC)cc2c1=O (stereo not shown),-65.4
15,O=C(c1ccc(F)cc1)C1CCN(C(=O)Nc2ccc(F)cc2)CC1,-71.7
16,COc1ccc(S(=O)(=O)NCC2CCCN(Cc3cccnc3)C2)cc1 (stereo not shown),-47.7
17,N#CCOc1coc(CN2CCN(c3cccc(Cl)c3)CC2)cc1=O,-0.696
18,Cc1ccc(NC(/C=C/N(C)C)=C/C(=O)C(F)(F)F)c(C)c1,-56.7
19,N#Cc1c(-c2ccccc2)cc(-c2ccccc2)nc1SCCC(=O)O,18.4
20,O=C1CCN(CCCc2ccccc2)CCN1[C@H](CO)Cc1ccccc1,-40.6
21,C[n+]1cn(Cc2ccc(C#N)cc2)c2ccccc21.[Cl-],2.75

row,Structure (SMILES),"hERG current change (%, negative = inhibition) at 10uM [%]"
1,Cc1cc(OC(C)C(=O)N/N=C/CC(C)c2ccccc2)ccc1Cl (stereo not shown),16.1
2,CCOC(=O)C1CCN(c2nc(-c3ccc(C)cc3)nc3ccccc23)CC1,15.4
3,N#Cc1c2c(c(NCCOCCO)n3c1nc1ccccc13)CCCC2,-63.3
4,Cl.O=C(NCCN1CCN(c2ccccc2)CC1)c1ccccc1F,-11
5,CC(C)N(Cc1nnc(-c2ccccc2Br)o1)C(=O)c1cc(Cl)nc2ccccc12,-24.9
6,COc1cc(C(CC(=O)N2CCCC2)c2c(OC)cc(OC)c3c(-c4ccccc4)cc(=O)oc23)cc(OC)c1OC (stereo not shown),-10.5
7,COc1ccc(-c2noc(COc3ccc(Cl)c(C)c3)n2)cc1,2.81
8,COC(=O)C1=C(C)N(CCC2=CCCCC2)C(=O)C1,1.46
9,CCCn1c(=O)[nH]c(=O)c2c1nc(-c1ccc(C(F)(F)F)cc1)n2CCOC,-4.45
10,COc1ccc(C(=O)Nc2ccc(N3CCOCC3)cc2)cc1S(=O)(=O)NC1CCCC1,13.1
11,CN(Cc1ccccc1)C(=O)COC(=O)C1CCN(S(=O)(=O)c2ccc(Cl)c(C(F)(F)F)c2)CC1,-15.8
12,COc1ccc2sc(N(CCN(C)C)C(=O)c3ccc4ccccc4c3)nc2c1.Cl,-0.0157
13,COc1ccc(CN2CCN(Cc3ccco3)CC2)c(OC)c1.O=C(O)C(=O)O,-46.4
14,CCn1cc(C(=O)N2CCN(c3ccc([N+](=O)[O-])cc3)CC2)c(=O)c2ccc(C)nc21,-70.9
15,CCOC(=O)c1c(-c2ccccc2)oc2ccc(O)c(CN(C)C)c12,-40.2
16,Cc1ccc(C(=O)N2CCCCC2)cc1S(=O)(=O)N1CCOCC1,22
17,COc1ccc(C)cc1NC(=O)c1ccc(S(=O)(=O)N2CCOCC2)cc1,2.48
18,CS(=O)(=O)c1ccc(N2CCN(S(=O)(=O)c3cccs3)CC2)c([N+](=O)[O-])c1,-67.1
19,Fc1ccc(-n2c(-c3ccc4ccccc4n3)n[nH]c2=S)cc1Cl,31

# Reference: paper PMC4336329 (PLoS ONE, 2015)
